Each structure is given as a SMILES string. Active and inactive are the calls of the source.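 Rule for the calls: active = visual image review flags a hit and inhibition of aggregation exceeds 20%; inconclusive = visual hit but inhibition at or below 20%; inactive = no hit on visual image review.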

The assay is described as follows: inhibitors of mutant huntingtin aggregation, primary screen, imaging, exon1htt(103Q)mCFP cells, high-content imaging (AID 483).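 For nuclei count: percent of the per-plate median nuclei count of sample wells.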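 Note: compound exposure lasted 3 days before fixation.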 The conditions noted are these: exon1htt(103Q)mCFP cell line, aggregate imaging, at 2 µM; inhibition of aggregation: stronger effect = higher value; nuclei count: measured here: cell count, toxicity.
In the case of `CCCCCn1c(CN2CCN(C(=O)c3ccco3)CC2)nc2c1c(=O)n(C)c(=O)n2C`, the inhibition of aggregation is -17.8% (inactive) and the nuclei count came to 103%.

As to `Cc1cc(C(=O)COC(=O)C2COc3ccccc3O2)c(C)n1CC1CCCO1` (stereo not given), the inhibition of aggregation was 19.3% (inactive) and the nuclei count came to 81.4%.

`COC(=O)Oc1c(Br)c(=O)oc2ccccc12`: the nuclei count is 99.4% and the inhibition of aggregation was -8.6% (inactive).

In the case of `CCOC(=O)CN1CC23C=CC(O2)C(C(=O)Nc2ccc(OCC)cc2)C3C1=O` (stereo not given), the inhibition of aggregation was -10.5% (inactive) and the nuclei count was determined as 112%.

On to `O=C(Cn1cc2c(n1)CCCC2)NCCc1ccccc1`, for which the inhibition of aggregation is 0.9% (inactive) and the nuclei count is 106%.

With `CCCC1(C(=O)OCC)NC(c2ccc(N(C)C)cc2)C2C(=O)N(c3ccc(F)cc3)C(=O)C21` (stereo not given), the nuclei count was found to be 69.8% and the inhibition of aggregation is 30.1% (inactive).

Take `COC(=O)c1ccc(NC(=O)CN2CCCC2)cc1`: the inhibition of aggregation was 13.1% (inactive) and the nuclei count amounted to 107%.

In the case of `C=CCc1ccccc1OCCCCN1CCCC1`, the nuclei count is 87.9% and the inhibition of aggregation is 9.9% (inactive).

For `O=C(NCc1ccc2c(c1)OCO2)c1ccccn1`, the inhibition of aggregation is 18.9% (inactive) and the nuclei count came to 100%.

For the compound `O=C(CSc1nnc(NC(=O)C2CCC2)s1)NC1CC1`, the inhibition of aggregation is -8.1% (inactive) and the nuclei count worked out at 66.2%.

Take `CCOC(=O)Cc1nnc2c(Nc3ccc(C)cc3)nc3nonc3n12`: the inhibition of aggregation was 15% (inactive) and the nuclei count came out at 87.3%.

For `COc1ccc(C(=O)NCC(=O)NC2=NCCS2)cc1`, the inhibition of aggregation is -22.1% (inactive) and the nuclei count is 69.1%.

For `Cc1nc(NC(=O)c2ccccc2)sc1-c1csc(NCc2ccco2)n1`, the nuclei count came out at 121% and the inhibition of aggregation is 0% (inactive).

`COc1ccccc1-c1nnc(SCC(=O)NC2CCCCC2)o1`: the nuclei count came to 76% and the inhibition of aggregation is -6.8% (inactive).

Take `O=C(CSc1nnnn1-c1ccc(Cl)cc1)NC(=O)Nc1ccc2c(c1)OCCO2`: the inhibition of aggregation is 19.6% (inactive) and the nuclei count was found to be 84.7%.

In the case of `O=C(CCC(=O)c1cccs1)NCc1ccccc1`, the nuclei count was found to be 111% and the inhibition of aggregation is -5.4% (inactive).

As to `Cn1c(=O)oc2cc(S(=O)(=O)N3CCN(c4ccccn4)CC3)ccc21`, the inhibition of aggregation was 24.1% (inactive) and the nuclei count was 116%.

On to `CC(=O)c1ccccc1Oc1nc(CN2CCOCC2)nc2scc(-c3cccs3)c12`, for which the inhibition of aggregation is 13.6% (inactive) and the nuclei count came to 99.2%.

As for `Cc1ccc(NC(=O)CCC(=O)O)cc1F`, the inhibition of aggregation was -13.4% (inactive) and the nuclei count was 97.1%.

As to `Cc1c(C#N)c2ncnc(-c3ccccc3)c2n1-c1ccccc1`, the inhibition of aggregation was -11.3% (inactive) and the nuclei count turned out to be 99.5%.

As to `O=C(c1ccc(CSCc2ccccc2F)o1)N1CCN(c2ccc(N3CCOCC3)nn2)CC1`, the inhibition of aggregation was 40.2% (inactive) and the nuclei count was determined as 79.3%.

For the compound `COc1ccc(N2CCN(C(=O)c3c(-c4ccccc4)noc3C)CC2)cc1`, the inhibition of aggregation was -16% (inactive) and the nuclei count was determined as 90.4%.

Take `Cn1c(=O)[nH]c(=O)c2c1nc(N1CCNCC1)n2CCOc1ccccc1`: the inhibition of aggregation is 2.5% (inactive) and the nuclei count is 104%.

In the case of `CC1CCCCN1CCNS(=O)(=O)c1ccc2c(c1)oc(=O)n2C` (stereo not given), the nuclei count was found to be 89.3% and the inhibition of aggregation was 4.6% (inactive).

For `CN1CCN(Cc2nc3c(c(=O)[nH]c(=O)n3C)n2CCc2ccccc2)CC1`, the inhibition of aggregation is 6.7% (inactive) and the nuclei count came out at 99.2%.

On to `O=C(c1ccco1)N1CCN(C(=O)c2sccc2-c2ccccc2)CC1`, for which the nuclei count was found to be 90% and the inhibition of aggregation was 7.1% (inactive).

Take `CC(C)CN(C(=O)c1ccc(=O)n(C)n1)c1nc2ccccc2s1`: the inhibition of aggregation is -17.5% (inactive) and the nuclei count worked out at 93.5%.

Regarding `CCOC(=O)N1CCC(NC(=O)CN2C(=O)CCSc3ccccc32)CC1`, the nuclei count worked out at 101% and the inhibition of aggregation is 5.8% (inactive).

`CCOc1ccc(NC(=O)CN2C(=O)C3CCCN3C2=O)cc1` (stereo not given): the inhibition of aggregation is -2.3% (inactive) and the nuclei count was 102%.

`COc1ccc(-c2ccc(-c3noc(-c4ccccc4OC)n3)c(OC)n2)cc1`: the inhibition of aggregation is -30.2% (inactive) and the nuclei count worked out at 86.6%.

As for `Cc1ccc(S(=O)(=O)N2CCN(CCO)CC2)cc1-c1nnc2c3ccccc3c(C)nn12`, the inhibition of aggregation is -26.9% (inactive) and the nuclei count was 102%.

With `CN(C)c1ccc(NC(=O)c2cc3c(=O)n4ccccc4nc3n2C)cc1`, the nuclei count came out at 89% and the inhibition of aggregation is 4.4% (inactive).

In the case of `Cc1cc(NC(=O)c2cccc(S(=O)(=O)N3CC(c4ccccc4)CC3=O)c2)no1` (stereo not given), the inhibition of aggregation was 2.3% (inactive) and the nuclei count was 107%.

For `CN(CCc1ccccn1)C(=O)CCNC(=O)Cn1cnc2ccccc2c1=O`, the nuclei count was 99.5% and the inhibition of aggregation was -4.7% (inactive).

As to `Cc1onc(-c2c(Cl)cccc2Cl)c1C(=O)NCC1CCCO1` (stereo not given), the inhibition of aggregation was 15.4% (inactive) and the nuclei count came out at 87.4%.

In the case of `CCOC(=O)C1(c2ccccc2)NC(c2ccc(N(C)C)cc2)C2C(=O)N(C)C(=O)C21` (stereo not given), the nuclei count was 116% and the inhibition of aggregation was 3.8% (inactive).

Take `COc1ccc(C2C(C(=O)Nc3cccnc3)=C(C)Nc3nc(-c4cccs4)nn32)cc1OC` (stereo not given): the inhibition of aggregation was 2.5% (inactive) and the nuclei count came out at 84.7%.

On to `CN(C)S(=O)(=O)Nc1ccc(Br)cc1F`, for which the inhibition of aggregation is 9.4% (inactive) and the nuclei count was found to be 103%.

As to `CNC(=O)c1ccsc1NC(=O)CN1C(=O)CCC1=O`, the inhibition of aggregation is 10.7% (inactive) and the nuclei count was 90.3%.

As for `CC(C)C(NC(=O)OCc1ccccc1)C(=O)OCC(=O)NCc1ccco1` (stereo not given), the nuclei count is 114% and the inhibition of aggregation was -14.8% (inactive).
